# Measurements taken from PubChem BioAssay (NCI).
# Compounds without any hit were thinned out: in the full panel of roughly 83,000, 20% have a hit.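 The endpoint reported here, percent growth, reads 100 for growth as untreated, 0 for no net growth and -100 for all cells dead.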 Unmarked numbers belong to inactive results. The source made the active and inactive calls. How the source made its calls: active means growth percent below 10; inactive means the rest.
# Legend:
# Assay in all cases: NCI-60 one-dose screen, 48 h (100 = growth as untreated, 0 = no growth, -100 = all killed)
# Conditions in all cases: 10 µM unless noted
# [1] = test system: DU-145 prostate
# [2] = test system: K-562 leukemia
# [3] = test system: MALME-3M melanoma
# [4] = test system: MDA-MB-231 breast
# [5] = test system: RXF 393 renal
# [6] = test system: SF-268 CNS
# [7] = test system: SF-295 CNS
# [8] = test system: SF-539 CNS
# [9] = test system: UACC-257 melanoma
# [10] = test system: M14 melanoma
SMILES,growth [1],growth [2],growth [3],growth [4],growth [5],growth [6],growth [7],growth [8],growth [9],growth [10]
COc1ncc(-c2ccc3nccc(-c4ccnnc4)c3c2)cc1NS(=O)(=O)c1ccc(F)cc1F,10.8%,3.76% (active),-34.2% (active),5.98% (active),-58.5% (active),6.46% (active),-27.3% (active),-47.2% (active),-36.2% (active),-7.62% (active)
Cc1cc(Nc2cc(N3CCN(C)CC3)nc(/C=C/c3ccccc3)n2)n[nH]1,26.9%,-18.8% (active),-60.6% (active),9.8% (active),-86.6% (active),-26.1% (active),-17% (active),-79.1% (active),-73.4% (active),-76.6% (active)
Cn1cc(-c2ccc(F)c(C(F)(F)F)c2)nc1C1CCN(c2ncnc3[nH]ncc23)CC1,77.3%,77.8%,76.5%,72.5%,56.7%,44.7%,70.8%,51.5%,74.3%,83.4%
Cc1cnc(NC(=O)Nc2cc(Br)c(C)cc2OC[C@@H]2CNCCO2)cn1,24%,-42.2% (active),-48.1% (active),22.2%,-14.8% (active),33.6%,4.01% (active),-75.8% (active),-76.8% (active),-84.5% (active)
COc1cc2ncnc3c2cc1OCCCCCN(C)Cc1ccc(Br)cc1N3,31.1%,26.1%,71.8%,63.7%,69.3%,65.1%,78.7%,88.6%,31.5%,36.9%
O=C(NOCCO)c1cc(CN2OCCCC2=O)c(F)c(F)c1Nc1ccc(I)cc1F,56.7%,31.2%,-2.48% (active),32.2%,24.9%,67.5%,71.6%,55.4%,-13.2% (active),9.12% (active)
C1=C\COCc2cc(ccc2OCCN2CCCC2)Nc2nccc(n2)-c2cccc(c2)COC/1,13.7%,1.93% (active),-79.3% (active),-1.88% (active),-74.8% (active),-0.949% (active),-33.8% (active),-83.7% (active),-75.1% (active),-59.4% (active)
CC(=O)Nc1cccc(-n2c(=O)n(C3CC3)c(=O)c3c(Nc4ccc(I)cc4F)n(C)c(=O)c(C)c32)c1,53%,25.5%,-0.925% (active),18.6%,-15.2% (active),53%,82.6%,41.1%,-21.9% (active),1.71% (active)
CCN(CCCOc1ccc2c(Nc3cc(CC(=O)Nc4cccc(F)c4)[nH]n3)ncnc2c1)CCOP(=O)(O)O,88.5%,48.4%,31.9%,79.5%,96.7%,76%,73.5%,48.8%,49.9%,45.1%
S=C(NCc1ccc2c(c1)OCO2)N1CCN(c2ncnc3c2oc2ccccc23)CC1,35.4%,19.4%,51.1%,57.1%,50.7%,42.2%,26.4%,39.7%,9.31% (active),35.2%
Cc1ccc(N)cc1CN1C(=O)c2ccccc2C1=O,105%,105%,101%,106%,102%,121%,118%,107%,100%,96.9%
COc1cc2cc(NCc3ccc(Cl)cc3)nc(C)c2cc1OC,49%,9.09% (active),88.3%,42.1%,48.5%,43.7%,34.4%,-14.9% (active),64.2%,19.3%
COc1cc(Nc2c(C#N)cnc3cc(OCCCN4CCN(C)CC4)c(OC)cc23)c(Cl)cc1Cl,46%,22.7%,1.06% (active),62.3%,59%,70.5%,83.7%,94.4%,-8.01% (active),13%
